Source: PubChem BioAssay
PD-1 reversal – activators reversing PD-1 mediated T-cell inhibition | primary human CD4 T cells, PD-L1 beads, CellTiter-Glo 96 h | activation, % (no concentration beside the values) | 29,000 tested, under 10 active; call rule not given here
NOMO-1 viab – STK33 inhibitor candidate reducing NOMO-1 cell viability | inhibition, % (concentration not given with the values) | NOMO-1 AML viability, CellTiter-Glo luminescence, 72 h | AID 2330 | 37,000 tested, 7.5% active; in the data active means inhibition above about 80%
STK33 kin inh – blocks human STK33 kinase activity; Q9BYT3; ADP-Glo luminescence, MBP substrate; inhibition, % at 12.5 µM; 27,000 tested, 0.44% active; AID 2322; in the data active means inhibition above about 20%
Target sequence (Q9BYT3 whole entry, looked up): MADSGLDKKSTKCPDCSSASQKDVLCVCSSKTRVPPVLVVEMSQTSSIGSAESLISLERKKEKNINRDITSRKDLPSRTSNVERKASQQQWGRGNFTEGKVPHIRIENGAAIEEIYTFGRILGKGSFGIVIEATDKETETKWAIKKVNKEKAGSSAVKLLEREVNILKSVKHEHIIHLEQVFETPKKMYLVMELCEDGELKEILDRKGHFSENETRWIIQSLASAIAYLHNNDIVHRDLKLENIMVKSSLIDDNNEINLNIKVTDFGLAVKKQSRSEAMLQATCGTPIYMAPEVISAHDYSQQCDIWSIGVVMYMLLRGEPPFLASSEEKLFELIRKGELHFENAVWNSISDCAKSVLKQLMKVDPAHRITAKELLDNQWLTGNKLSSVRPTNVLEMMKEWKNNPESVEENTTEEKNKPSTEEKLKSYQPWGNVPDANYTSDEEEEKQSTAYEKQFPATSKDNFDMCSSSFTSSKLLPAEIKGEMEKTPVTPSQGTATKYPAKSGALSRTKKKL
Of the large screens only hits and unclear results are named; the others gave an inactive call. Only a selection was taken, and hits are over-represented in it overall.

CCOC(=O)c1ccc(NC(=O)C(C)Sc2nc3ccccc3[nH]2)cc1 (stereo not drawn)	none
COc1ccc(Cl)cc1N(CC(=O)Nc1ccc(Br)cc1F)S(C)(=O)=O	none
COc1ccc(CN(C)C[C@@H]2Oc3ccc(NC(=O)Nc4ccccc4)cc3CC(=O)N([C@H](C)CO)C[C@H]2C)cc1	none
CC(=O)Oc1ccc2ccc3ccc(OC(C)=O)c4ccc1c2c34	NOMO-1 viab 127 (no result: STK33 kin inh)
Cc1ccc2c(CC(=O)Nc3cccc([N+](=O)[O-])c3)coc2c1C	none
O=C(Cn1nc(C(F)(F)F)c2c1CCCCC2)Nc1ccc(S(=O)(=O)N2CCCC2)cc1	none
C[C@@H]1CN([C@H](C)CO)C(=O)c2cccc(NC(=O)CCCCCC(=O)Nc3ccccc3N)c2O[C@@H]1CN(C)C(=O)Nc1ccc(F)cc1	none (no result: STK33 kin inh)
CC1/C(=N/O)C[C@@H]2C[C@H]1C2(C)C (stereo partly drawn)	none
C[C@@H]1CN([C@@H](C)CO)C(=O)c2cc(NC(=O)Nc3ccc(C(F)(F)F)cc3)ccc2O[C@@H]1CN(C)C(=O)Nc1ccc(F)cc1	NOMO-1 viab 113 (no result: STK33 kin inh)
S=C(Nc1ccccc1)c1ccccc1	none (no result: STK33 kin inh)
C[C@@H]1CN([C@H](C)CO)C(=O)c2cccc(NS(=O)(=O)c3ccc(Cl)cc3)c2O[C@@H]1CN(C)C(=O)Nc1ccc(C(F)(F)F)cc1	none (no result: STK33 kin inh)
C[C@@H]1CCCCO[C@@H](CN(C)Cc2ccc3c(c2)OCO3)[C@@H](C)CN([C@H](C)CO)C(=O)c2cc(N(C)C)ccc2O1	none (no result: PD-1 reversal)
Cc1csc(NC(=O)CSc2nc(C34CC5CC(CC(C5)C3)C4)ccc2C#N)n1	NOMO-1 viab 105 (no result: STK33 kin inh)
CCn1c2ccccc2c2cc(NC(=O)CSc3nnnn3-c3ccccc3)ccc21	none (no result: PD-1 reversal)
COc1ccc(NC(=O)Nc2cccc3c2O[C@H](CN(C)Cc2ccc(C(=O)Nc4ccccc4N)cc2)[C@@H](C)CN([C@@H](C)CO)C3=O)cc1	NOMO-1 viab 127.6 (no result: STK33 kin inh)
O=C(CN1C(=O)c2ccccc2C1=O)c1ccc(C(F)(F)F)cc1	none (no result: STK33 kin inh)
C[C@H](CO)N1C[C@H](C)[C@@H](CN(C)C(=O)Nc2ccc(C(F)(F)F)cc2)Oc2ccc(NC(=O)Nc3ccc(F)cc3)cc2C1=O	none
C[C@@H]1CN([C@H](C)CO)C(=O)c2cc(N(C)C)ccc2O[C@H]1CN(C)Cc1ccc(Cl)c(Cl)c1	NOMO-1 viab 97 (no result: STK33 kin inh)
C[C@H]1CN([C@@H](C)CO)C(=O)c2cccc(NC(=O)Nc3ccc(C(F)(F)F)cc3)c2O[C@H]1CN(C)Cc1ccccc1	none (no result: PD-1 reversal, STK33 kin inh)
COc1ccc(NC(=O)Nc2ccc3c(c2)C(=O)N([C@H](C)CO)C[C@H](C)[C@H](CN(C)Cc2ccc(C(=O)Nc4ccccc4N)cc2)O3)cc1	none (no result: STK33 kin inh)
C[C@@H]1CN([C@H](C)CO)C(=O)c2cc(NC(=O)Nc3ccccc3)ccc2O[C@@H]1CN(C)C(=O)Nc1ccc(C(F)(F)F)cc1	NOMO-1 viab 87 (no result: STK33 kin inh)
C[C@H](CO)N1C[C@H](C)[C@H](CN(C)Cc2ccc(C(F)(F)F)cc2)Oc2ccc(NC(=O)Nc3ccc(F)cc3)cc2C1=O	none
C[C@H](CO)N1C[C@H](C)[C@@H](CN(C)Cc2ccccc2)Oc2c(NC(=O)c3ccc(-c4nccs4)cc3)cccc2C1=O	NOMO-1 viab 97 (no result: STK33 kin inh)
CC(C)(C)c1ccc(C(=O)C(C#N)=C2SCCCS2)cc1	NOMO-1 viab 109 (no result: STK33 kin inh)
COC(=O)[C@H]1CC[C@H](OC(C)=O)[C@]2(C)CC[C@@H](C(C)C)[C@@H](OC(=O)/C=C/c3ccccc3)C12 (stereo partly drawn)	none
Cc1ccc(O)c(NC(=O)CCN2C(=O)c3ccccc3C2=O)c1	none
C[C@H](CO)N1C[C@H](C)[C@@H](CN(C)S(=O)(=O)c2ccc(Cl)cc2)Oc2c(NC(=O)c3nc4ccccc4s3)cccc2C1=O	NOMO-1 viab 117.3 (no result: STK33 kin inh)
O=C(Cn1cnc2sc(-c3ccccc3)cc2c1=O)Nc1ccc(F)c(Cl)c1	none
COc1cccc(OC)c1C(=O)Nc1ccc(Cl)c(-c2nc3ncccc3o2)c1	none
O=C(CC1(O)C(=O)N(CCc2ccccc2)c2ccc(Br)cc21)c1ccncc1 (stereo not drawn)	NOMO-1 viab 114.3 (no result: PD-1 reversal)
C[C@@H]1CN([C@H](C)CO)C(=O)c2cccc(NC(=O)Nc3ccccc3)c2O[C@@H]1CN(C)Cc1ccc(C(=O)Nc2ccccc2N)cc1	NOMO-1 viab 128.3 (no result: STK33 kin inh)
O=Nc1c(O)n(CC(=O)Nc2ccccc2)c2ccccc12	none (no result: STK33 kin inh)
Cc1c(Cl)cccc1NC(=O)CSc1nnc(-c2ccc([N+](=O)[O-])cc2)n1C	none (no result: PD-1 reversal)
CC12CCC(C(=O)N3NC(=O)[C@@H](c4ccccc4)[C@@H]3c3ccccc3)(OC1=O)C2(C)C (stereo partly drawn)	none (no result: STK33 kin inh)
C[C@@H]1CN([C@@H](C)CO)C(=O)c2cccc(NC(=O)c3ccc(-c4nccs4)cc3)c2O[C@@H]1CN(C)Cc1ccc(C(=O)Nc2ccccc2N)cc1	NOMO-1 viab 141 (no result: STK33 kin inh)
COC(=O)c1c(NC(=S)NCCn2cc(Br)cn2)sc2c1CCC2	none (no result: PD-1 reversal)
COc1ccc(S(=O)(=O)Nc2ccc3c(c2)C(=O)N([C@H](C)CO)C[C@H](C)[C@@H](CN(C)Cc2ccc(C(=O)Nc4ccccc4N)cc2)O3)cc1	none (no result: STK33 kin inh)
O=C(NCCCN1CCCC1=O)c1cc2ccccc2oc1=O	none
CCN(CC(=O)Nc1cccc(SC)c1)S(=O)(=O)c1ccc2ccccc2c1	none
C[C@H](CO)N1C[C@H](C)[C@H](CN(C)S(=O)(=O)c2ccc(F)cc2)Oc2ccc(NC(=O)Nc3ccc(F)cc3)cc2CC1=O	NOMO-1 viab 126
COc1cc(-c2oc3cc(O)cc(O)c3c(=O)c2O)ccc1O	STK33 kin inh 52.5
